TDP43 rescue – qHTS of TDP-43 Inhibitors; TDP-43 expressing yeast growth rescue, BacTiter-Glo, 24 h; Potency, µM (series often up to 46.1 µM), inactives show at the top dose growth rescue (activation), actives largely listed as activators; hit rate 1.8% among 410,000; AID 652104, 2013; note: % of control where 0% means no effect; nearly all actives have a fitted effect of over 50% in size
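In this qHTS, compounds that restore growth of yeast expressing TDP-43 appear as activators. Cells (OD600=0.02, galactose medium, raffinose-pregrown) are incubated with compound 24 hr at 30 deg C and growth is quantified by BacTiter-Glo.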
ClpP mod – qHTS Assay for Activators of ClpP. ATP-dependent Clp protease proteolytic subunit (Bacillus subtilis (strain 168)), P80244. purified B. subtilis ClpP, FRET peptide cleavage, 20 min. Potency, µM (doses to about 57.5 µM), inactives show at the top dose activity change, negative = active. hit rate 1.9% among 340,000. AID 651965, 2013; active = well fitted falling curve with a large enough effect; inconclusive = small, poorly fitted or top-dose-only effect; inactive = no such curve, though single readings can be large or run the other way; note: the source files actives as falling curves though it sought activators and does not explain the sign; nearly all actives have a fitted effect of over 65% in size
Target sequence (P80244 whole entry, looked up): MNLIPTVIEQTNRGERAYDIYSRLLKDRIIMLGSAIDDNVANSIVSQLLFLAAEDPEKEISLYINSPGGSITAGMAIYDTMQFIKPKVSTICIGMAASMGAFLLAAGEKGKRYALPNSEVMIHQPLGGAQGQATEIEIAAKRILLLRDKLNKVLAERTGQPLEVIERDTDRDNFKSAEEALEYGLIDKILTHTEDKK
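Purified B. subtilis ClpP, 10 microg/mL final in Tris/HCl pH8 with KCl, BSA, glycerol and Tween-20, cleaved an Abz/nitrotyrosine-quenched decapeptide. Fluorescence (ex 320, em 430) was read at 0 and 20 min at room temperature. Delta was normalized to 5.8 microM ADEP and DMSO/no-enzyme controls.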
Mm-Cpn inhibitor – Inhibitors of TCP-1 ring complex (TRiC) of Methanococcus maripaludis (MmCpn): qHTS; purified Mm-Cpn ATPase, ADP Transcreener TR-FRET; Potency, µM (highest dose often 76.9 µM), for inactives: top-dose activity, negative = inhibition, actives largely listed as inhibitors; hit rate 0.031% among 330,000; note: % is set by controls: 0 for no effect and ±100 for the full control effect; nearly all actives have a fitted effect of over 80% in size
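Eu-cryptate anti-ADP/ADP-d2 competition gives a ratio inversely related to ADP. Enzyme at 25 nM was pre-exposed to compound for 10 min, then given 10 uM ATP for 30 min, 37°C throughout.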
FUS yeast rescue – qHTS for Suppressors of FUS Proteinopathy: Primary screen using FUS-linked yeast assay. S. cerevisiae FUS-expressing, growth rescue, OD600, 24 h. Potency, µM (doses to about 76.6 µM), usual class: activators. hit rate 0.24% among 390,000. AID 1347120, 2019;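 note: plate controls were DMSO vehicle for no effect and reference control for full effect; nearly all actives have a fitted effect of over 55% in size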
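Compound concentration series was pinned onto galactose-induced FUS-expressing yeast seeded at OD 0.005. Plates sat 24hr at 30C; absorbance at 600 nm gave growth. DMSO served as background control.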
aSyn yeast inh – qHTS of alpha-syn Inhibitors. hit rate 0.14% among 370,000. Potency, µM (highest dose often 46.1 µM), inactives show at the highest dose growth rescue (activation), actives largely listed as activators. AID 652106, 2013. Yeast expressing alpha-synuclein, growth rescue, BacTiter-Glo, 24 h; note: % of control where 0% means no effect; nearly all actives have a fitted effect of over 65% in size
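Readout is rescue of growth in alpha-synuclein-expressing yeast, so inhibitors of toxicity appear as activators. Growth after 24 hr at 30 deg C in galactose medium is quantified by luminescence.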
Abeta rescue – qHTS for compounds that reverse cellular toxicity of Amyloid beta (A-beta) peptide in yeast: Primary Screen | yeast expressing A-beta42, growth rescue, OD600, 48 h; response scale: 0% DMSO, 100% iron-clioquinol control | Potency, µM (series often up to 46.1 µM), usual class: activators | hit rate 0.063% among 410,000 | AID 1347071, 2019; note: nearly all actives have a fitted effect of over 55% in size
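Growth rescue measured by 600 nm absorbance after 48 h yeast culture at 30 C with compound. Values normalized between DMSO and an equimolar ferric chloride plus clioquinol control.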
The depositor's hits bear a star; ! = repeats disagree; [ ] = dose if it differs, or a comment. Only some compounds are listed: those with a hit (about 3.6% of all), similar ones and a draw of the others. Unless noted, calls come from the whole dose curve; as a rule, active = well fitted curve in the direction sought with a large enough effect; inconclusive = small, poorly fitted or top-dose-only effect, or another doubt; inactive = no such curve, though single readings can be large; an effect the other way counts as inactive or inconclusive. Potency is the fitted concentration of half-maximal effect.

How did Cc1cccc(OC(C)C(=O)NCc2ccc(S(N)(=O)=O)cc2)c1 (stereo not given) do in these assays?
TDP43 rescue: -1.3%; ClpP mod: 3.16µM*; Mm-Cpn inhibitor: -1.4%; aSyn yeast inh: -3.9%; Abeta rescue: inactive

How did Cc1ccc(NC(=O)Cc2ccc(-n3c(C)nc4cccnc43)cc2)cc1C do in these assays?
TDP43 rescue: 11.1%; ClpP mod: -2.4%; FUS yeast rescue: inactive; Abeta rescue: inactive

Results for CCCCn1c(NC(=O)c2ccccc2)nc2ccccc21 ?
TDP43 rescue: inconclusive; ClpP mod: -5.3%; Mm-Cpn inhibitor: 0.8%; FUS yeast rescue: inactive; aSyn yeast inh: 25.1µM*; Abeta rescue: inactive

Results for CCOC(=O)C1=C(C)NC(C)=C(C(=O)OCC)C1c1cccc([N+](=O)[O-])c1 ?
TDP43 rescue: 25.1µM*; ClpP mod: -0.7%; FUS yeast rescue: inactive; aSyn yeast inh: 13.0%; Abeta rescue: inactive

Results for CCCc1cc(=O)oc2cc(C)cc(OCC(=O)O)c12 ?
TDP43 rescue: -0.4%; ClpP mod: 15.8µM*; Mm-Cpn inhibitor: -7.9%; FUS yeast rescue: inactive; aSyn yeast inh: 2.4%; Abeta rescue: inactive

What do the screens show for `COc1ccc(Cl)cc1NC(=O)CN(C)CC(=O)Nc1cc(OC)c(OC)c(OC)c1`?
TDP43 rescue: 0.6%; ClpP mod: -1.8%; Mm-Cpn inhibitor: -1.4%; FUS yeast rescue: inactive; aSyn yeast inh: -3.4%; Abeta rescue: inactive

Results for Cc1ccc(-c2nc3cc(C)ccc3o2)cc1 ?
TDP43 rescue: 7.7%; ClpP mod: 31.6µM*; Mm-Cpn inhibitor: -0.1%; FUS yeast rescue: inactive; aSyn yeast inh: -16.0%; Abeta rescue: inactive

What do the screens show for `CCOP(=O)(c1ccccc1)c1nc(-c2ccccc2Cl)oc1N1CCCCC1` (stereo not given)?
TDP43 rescue: inconclusive; ClpP mod: 20µM*; Mm-Cpn inhibitor: -1.0%; FUS yeast rescue: inconclusive; aSyn yeast inh: 15.4%; Abeta rescue: inactive

How did COc1ccc(OC)c(C2C(C(=O)c3ccc(C)o3)=C(O)C(=O)N2c2cc(C)on2)c1 (stereo not given) do in these assays?
TDP43 rescue: -9.3%; ClpP mod: -0.4%; Mm-Cpn inhibitor: -7.4%; FUS yeast rescue: 31.6µM*; aSyn yeast inh: 0.4%; Abeta rescue: inactive

How did Cc1cc(-c2ccccc2C(=O)O)on1 do in these assays?
TDP43 rescue: -23.8%; ClpP mod: 0.5%; Mm-Cpn inhibitor: 1.1%; FUS yeast rescue: inactive; aSyn yeast inh: -12.1%; Abeta rescue: inactive

What do the screens show for `CCCCc1cc(=O)oc2cc(C)c3c(C)coc3c12`?
TDP43 rescue: -8.0%; ClpP mod: 28.2µM*; FUS yeast rescue: inactive; Abeta rescue: inactive

How did Cc1cc(C)nc(NC(N)=NCCc2c[nH]c3ccccc23)n1 do in these assays?
TDP43 rescue: -10.1%[0.397 µM]; Mm-Cpn inhibitor: -0.4%; FUS yeast rescue: inactive; aSyn yeast inh: 0.3%; Abeta rescue: inactive

How did COc1ccc(Cl)cc1NC(=O)c1nn(-c2ccc(C)cc2)c(=O)n(C)c1=O do in these assays?
TDP43 rescue: 0.0%[9.22 µM]; ClpP mod: 0.9%; FUS yeast rescue: inactive; Abeta rescue: inactive

How did CCOc1ccc(NC(=O)N(Cc2c[nH]c3ccccc23)C2CCCCCC2)cc1 do in these assays?
TDP43 rescue: 26.9%; ClpP mod: -9.1%; FUS yeast rescue: inactive; Abeta rescue: inactive

Results for CC(=O)OC1CCC2(C)C(COc3ccc4ccc(=O)oc4c3)C(C)(O)CCC2C1(C)C (stereo not given) ?
TDP43 rescue: 17.8%; ClpP mod: 12.8%; Mm-Cpn inhibitor: -0.7%; FUS yeast rescue: inconclusive; aSyn yeast inh: 12.2%; Abeta rescue: inactive

What do the screens show for `CCc1ccc(-c2nc3c(=O)n(C)c(=O)nc-3n(CC)n2)cc1`?
ClpP mod: -0.5%; aSyn yeast inh: -83.1%

What do the screens show for `COCc1nnc(NC(=O)C2CCN(C(=O)c3ccccc3)CC2)s1`?
ClpP mod: 1.5%; aSyn yeast inh: -0.1%

How did Cc1ccc(OCC(=O)OCc2cc(=O)n3c(C)csc3n2)cc1 do in these assays?
TDP43 rescue: -18.8%; ClpP mod: 8.8%; FUS yeast rescue: inactive; Abeta rescue: inactive

Results for CCc1ccc(-n2nc(C)c3c(C(=O)Nc4cc(C)c(Cl)cc4OC)cc(C)nc32)cc1 ?
TDP43 rescue: 11.3%[9.22 µM]; ClpP mod: 2.6%; FUS yeast rescue: inactive; Abeta rescue: inactive

Results for CCN1c2ccccc2-c2nc(SCC(=O)Nc3cc(F)ccc3F)ncc2S1(=O)=O ?
TDP43 rescue: 25.0%; ClpP mod: 4.3%; FUS yeast rescue: inactive; Abeta rescue: inactive

What do the screens show for `CN1CCN(C(=O)c2ccc(-c3ccccc3)cc2)CC1`?
TDP43 rescue: 6.9%; ClpP mod: 31.6µM*; Mm-Cpn inhibitor: -1.5%; FUS yeast rescue: inactive; aSyn yeast inh: 11.7%; Abeta rescue: inactive

Results for Cc1nc(N2CCOCC2)c2c3c(sc2n1)CCC3 ?
TDP43 rescue: 15.0%; ClpP mod: -0.3%; Mm-Cpn inhibitor: inconclusive; FUS yeast rescue: inactive; aSyn yeast inh: 12.7%; Abeta rescue: inactive

Results for CCN(CC)c1ccc(/C=C/c2c(C)cnc3ccccc23)cc1 ?
ClpP mod: -1.0%; aSyn yeast inh: -1.9%

How did COc1ccccc1C(C)NCC(=O)Nc1ccccc1C(F)(F)F (stereo not given) do in these assays?
TDP43 rescue: -3.0%; ClpP mod: 17.8µM*; Mm-Cpn inhibitor: 3.7%; FUS yeast rescue: inactive; aSyn yeast inh: 0.2%; Abeta rescue: inactive

How did COc1ccccc1NC(=O)c1ccc(-c2ccccc2[N+](=O)[O-])o1 do in these assays?
TDP43 rescue: 31.6µM*; Mm-Cpn inhibitor: -0.9%; FUS yeast rescue: inactive; aSyn yeast inh: 2.1%; Abeta rescue: inactive

How did CCN(CC)C(=O)CSc1nc2nc(C)cc(C)c2c(=O)[nH]1 do in these assays?
TDP43 rescue: -13.9%; ClpP mod: 25.1µM*; Mm-Cpn inhibitor: -2.9%; FUS yeast rescue: inactive; aSyn yeast inh: 5.7%; Abeta rescue: inactive
